Laboratory results: PubChem BioAssay (NCI)
This is part of a sample that, as a whole, favours compounds with a hit. Of some 79,000 tested, about 15% had one in any assay. Active and inactive are the calls of the source. Cut-off read from the data, not from the text of the source: active = growth inhibition above about 70%; inactive = the rest.

Test: NCI Yeast Anticancer Drug Screen. Data for the mgt1 strain (AID 153)
Settings: S. cerevisiae mgt1 mutant growth inhibition, stronger effect = higher value
Protocol: Growth inhibition of yeast strains with defined genetic alterations is measured as a screen for potential anti-cancer activity. Selected strains with alterations in DNA damage repair or cell cycle control were exposed to compounds and growth inhibition was measured relative to vehicle treated controls. The strain used in this assay is mgt1

Measured: growth inhibition

CCCCCCCCC/C=C/C=C/C(=O)NCC(=O)NC1C(O)C(O)C(Nc2ncnc3nc[nH]c23)OC1C(O)CO (stereo not given)
inactive: at 1.2 µM -33% | at 3.7 µM -22% | at 11.0 µM -14% | at 33.0 µM 43% | at 100.0 µM 39%

C[C@H](CCC(=O)NN)[C@H]1CC[C@H]2[C@@H]3CC[C@@H]4C[C@H](O)CC[C@]4(C)[C@H]3CC[C@]12C
inactive: at 1.2 µM 0% | at 3.7 µM -1% | at 11.0 µM 1% | at 33.0 µM -1% | at 100.0 µM 2%

CC(C)/C(Cl)=N\OC(=O)Nc1cccc(Cl)c1
inactive: at 1.2 µM -1% | at 3.7 µM -3% | at 11.0 µM 12% | at 33.0 µM -26% | at 100.0 µM 0%

CCc1ccc(NS(=O)(=O)c2ccccc2)c([N+](=O)[O-])c1
active: at 100.0 µM 74%
inactive: at 1.2 µM 0% | at 3.7 µM 0% | at 11.0 µM 3% | at 33.0 µM 22%

COC(=O)c1ccc(NCC2=CC(=O)C=CC2=O)cc1O
active: at 11.0 µM 77% | at 33.0 µM 97% | at 100.0 µM 91%
inactive: at 1.2 µM 9% | at 3.7 µM 30%

OC1CCCc2c1cc1ccc3cccc4ccc2c1c34 (stereo not given)
inactive: at 1.2 µM -4% | at 3.7 µM -8%
active: at 11.0 µM 99% | at 33.0 µM 98% | at 100.0 µM 90%

COc1ccccc1N=NC(C(=O)c1ccccc1)C(=O)c1ccccc1
active: at 33.0 µM 96% | at 100.0 µM 98%
inactive: at 1.2 µM -29% | at 3.7 µM -24% | at 11.0 µM 4%

COc1ccccc1/C=C1\Sc2scc(-c3cccc([N+](=O)[O-])c3)[n+]2C1=O
active: at 3.7 µM 98% | at 11.0 µM 99% | at 33.0 µM 94% | at 100.0 µM 91%
inactive: at 1.2 µM 63%
